Screens (PubChem BioAssay)
A selection: hits, their analogues and other compounds. The true share with any hit is near 7.2%.
RE007 growth inh: less growth of the S. pombe RE007 Vpr strain; S. pombe RE007 Vpr strain, BacTiter-Glo ATP luminescence, 24 h; Potency, µM (highest dose often 92.2 µM), actives largely listed as inhibitors; 0.21% of 360,000 active; AID 651644; active = well fitted falling curve with a large enough effect; inconclusive = small, poorly fitted or top-dose-only effect; inactive = no such curve, though single readings can be large or run the other way; also: nearly all actives have a fitted effect of over 50% in size
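Fission yeast strain RE007, carrying one chromosomally integrated HIV-1 vpr copy, was seeded at OD 0.01 in PMG+AL medium with 23 nL pinned compound. After 24 h at 30 °C and 99% humidity, viability was read by BacTiter-Glo luminescence.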
MARV entry inh: inhibitors of Marburg virus binding or cell entry; Marburg virus pseudotyped entry inhibition, cell reporter; AID 540276; 1.8% of 300,000 active; Potency, µM (doses to about 37.8 µM), hits mostly inhibitors; calls by dose curve; tested in HEK293 cells
Sm TGR block: blocks Schistosoma mansoni thioredoxin glutathione reductase | 3% of 360,000 active | purified TGR, DTNB reduction, TNB absorbance 405 nm | Q962Y6 | AID 485364 | Potency, µM (doses to about 114 µM), usual class: inhibitors; also: nearly all actives have a fitted effect of over 60% in size
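Kinetic colorimetric format: TGR-catalysed, NADPH-driven DTNB reduction monitored via TNB absorbance. Enzyme dispensed at 20 nM; compound exposure 15 min at room temperature before reaction start.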
HCV inh: inhibitors of hepatitis C virus infection; Huh7.5.1 HCVcc-Cre infection, luciferase reporter, 44 h; Potency, µM (series often up to 41.8 µM), hits mostly inhibitors; 3.4% of 340,000 active; AID 651820
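Whole-lifecycle infectious HCVcc-Cre system; cells 1,000/well, compound then virus (~0.5 moi) added 4 h after plating, 44 h culture. Luciferase read 15 sec following 15 min substrate incubation, room temp.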
FMDV inh: antivirals against foot and mouth disease virus | 1.2% of 410,000 active | FMDV antiviral cell-based qHTS | AID 1159524 | Potency, µM (highest dose often 57.9 µM), most hits filed as inhibitors; calls by dose curve; tested in HEK293T cells; also: read-out not given here; nearly all actives have a fitted effect of over 45% in size
LASV entry inh: blocks Lassa virus binding to or entry into cells; 1.2% of 300,000 active; Lassa virus pseudotype entry inhibition, cell reporter; Potency, µM (titrated, usually from 37.9 µM), hits mostly inhibitors; AID 540256; calls by dose curve; tested in HEK293 cells; also: nearly all actives have a fitted effect of over 50% in size
Hits are given with their value; . = inactive; ? = inconclusive; / = not tested or not shown; ! = a repeat was not active; [ ] = dose if it differs, or a comment. Unless noted, calls follow the shape of the dose curve; as a rule, active = well fitted curve in the direction sought with a large enough effect; inconclusive = small, poorly fitted or top-dose-only effect, or another doubt; inactive = no such curve, though single readings can be large; an effect the other way counts as inactive or inconclusive.

SMILES | RE007 growth inh | MARV entry inh | Sm TGR block | HCV inh | FMDV inh | LASV entry inh
COC(=O)c1cc(S(=O)(=O)NCC2CCN(Cc3ccc(F)cc3)CC2)c[nH]1 | . | . | . | . | . | .
COc1ccc(CN2C(=O)[C@@H]3C(c4ccc(F)cc4)=NO[C@@H]3C2=O)cc1 | . | . | . | . | . | .
CCc1cc2c(cc3c(=O)n(CC(=O)N4CCN(c5cccc(C)c5C)CC4)nc(CC)n32)s1 | / | ? | . | / | . | /
COc1ccccc1N1C(=O)CC(Sc2n[nH]c(-c3cccc(C)c3)n2)C1=O (stereo unspecified) | . | . | 0.631µM | . | . | .
O=C(CSc1cccc2cccnc12)NCc1ccco1 | . | . | 45µM | . | . | .
Cc1oc2c(c(C)cc3oc(=O)c(CC(=O)NCCc4ccccc4F)c(C)c32)c1C | / | . | . | / | . | .
CC(=O)Nc1cc(Br)ccc1O | . | / | . | . | . | /
Cc1cc(N2CCN(c3nc4ccccc4s3)CC2)n2ncnc2n1 | . | ? | . | 3.16µM | 11.2µM | ?
Cc1[nH]c2ccc(C(=O)OC(C)C(=O)NC3CCCCC3C)cc2c1C (stereo unspecified) | . | / | . | 22µM | . | /
O=C(c1ccccc1)c1nn(-c2ccc(Cl)cc2)c(=O)cc1C(F)(F)F | . | 8.91µM | . | 6.31µM | 28.2µM | 11.2µM
CCOc1cc2[nH]c(=S)n(CCCN(CC)CC)c(=O)c2cc1OCC | . | ? | 6.31µM | . | . | .
CN1CCc2c(C#N)c(Cl)nc(Cl)c2C1 | . | / | 32µM | ? | . | /
CN(Cc1ccc(F)cc1)C(=O)c1cccc(S(=O)(=O)N2CCN(c3ccccc3)CC2)c1 | . | ? | . | 12.6µM | ? | ?
Cc1ccccc1C(=O)NNC(=O)CCc1ccccc1 | . | . | . | . | . | .
CN1C(=O)C2=NC(C3CCCC3)=NC2N(C)C1=O (stereo unspecified) | / | . | / | / | / | /
COC(=O)c1ccccc1NC(=O)c1cc(CN2CCCC2)on1 | / | / | . | / | . | .
CCCCCn1cc2c(c1-c1ccccc1Br)c(=O)n(C)c(=O)n2C | / | . | . | / | . | .
COc1ccc(/C=C/C(=O)Nc2ccccc2C(F)(F)F)cc1OC | . | . | . | . | . | ?
Cc1cc(C)nc(SCc2ccc(C(=O)N/N=C/c3ccco3)cc2)n1 | . | . | 32µM | ? | . | .
CCN(CC)S(=O)(=O)c1cccc(-c2nnc(SCCOc3ccccc3)o2)c1 | . | ? | . | ? | ? | 10µM
COc1cccc(-c2c(NC(=O)c3ccco3)oc3ccc(Cl)cc3c2=O)c1 | . | . | . | . | . | .
CCn1c2ccccc2c2cc(CNCc3ccc(OC)cc3OC)ccc21 | . | / | . | 12.6µM | . | /
COc1ccc(OCCOc2cccc(C=C3C(=O)NC(=O)NC3=O)c2)cc1 | / | / | 11µM | / | / | /
CC1CCc2onc(C(=O)N3CCN(c4cccc(Cl)c4)CC3)c2C1 (stereo unspecified) | / | / | . | / | . | ?
CCOc1ccc(CNC(=O)c2cc3c(=O)n(C)c4ccccc4c3s2)cc1 | / | . | . | / | . | .
SMILES | RE007 growth inh | MARV entry inh | Sm TGR block | HCV inh | FMDV inh | LASV entry inh
CCOC(=O)CSc1cccc2cccnc12 | ? | ? | . | 6.3µM | ? | .
CCc1ccc2n(-c3ccc(OC)cc3)c([S-])c(C(=O)Nc3cc(C)cc(C)c3)[n+]2c1 | . | . | . | . | . | .
COCCCNCCCCOc1ccc(Br)cc1C | . | 13µM | . | 11.2µM | . | ?
Fc1ccc(/C=N/n2c(C3CCCCC3)n[nH]c2=S)cc1 | . | / | . | . | . | /
CCCOc1ccc(C2C(C(=O)/C=C/c3ccco3)=C(O)C(=O)N2CCN2CCOCC2)cc1OC (stereo unspecified) | . | . | 8.9µM | . | . | .
CCc1nc2cc(C(=O)N3CCCN(C=O)CC3)cc(NC(=O)c3ccccc3OC)c2n1C | / | / | / | / | . | /
O=C(O)c1cccc2c1C(=O)N(CC1CCCO1)C2 (stereo unspecified) | . | . | . | . | . | .
C#CC(=O)N(c1ccc(OC)c(OC)c1)C(C(=O)NC1CCCC1)c1cccs1 (stereo unspecified) | . | 3.5µM | 5.6µM | 0.32µM | ? | 7.9µM
COc1ccc(N2C(=O)[C@@H]3C(c4cccnc4)=NO[C@@H]3C2=O)cc1 | . | / | 7.08µM | . | . | /
COc1cc(/C=N/N=C(N)N)ccc1OCc1ccc(Cl)cc1 | . | 18.3µM | / | 12.6µM | . | ?
Cc1nc2nc(NC(=O)CC(C)C)[nH]n2c(=O)c1Cc1ccccc1 | / | . | . | / | . | .
Cc1cccc(NC2=C(Cl)C(=O)OC2OC(=O)c2ccco2)c1 (stereo unspecified) | . | . | 14.1µM | . | . | .
O=C(Cn1nc2c(cc1=O)CCCC2)Nc1ccccc1C(F)(F)F | / | / | . | / | . | .
CCN(CC)C(=O)Cn1cc(C(=O)C(=O)NCc2ccco2)c2ccccc21 | . | . | 40µM | . | . | .
COc1ccc2c(CN3CC=C(c4ccccc4)CC3)cc(=O)oc2c1 | . | ? | ? | . | . | .
Cc1ccc(Cl)cc1NC(=O)c1sc(-n2nc(C)c(Cc3ccc4c(c3)OCO4)c2C)nc1C | / | . | . | / | . | .
CCc1ccccc1NC(=O)CN1C(=O)CCc2cc(S(=O)(=O)N3CCCCC3)ccc21 | / | / | . | / | . | .
Nc1ccc(C(=O)n2c3ccccc3c3ccccc32)cc1 | . | 4µM | . | ? | ? | ?
O=S(=O)(c1cccc2c(Cl)cccc12)N1CCCNCC1 | / | 8.9µM! | / | / | . | .
COc1ccccc1NC(=O)Nc1nc(CC(=O)N2CCN(c3ccc(F)cc3)CC2)cs1 | . | 11.2µM | . | 11.2µM | ? | ?
CCOc1ccc(/C=N/n2c(C3CCCCC3)n[nH]c2=S)cc1 | . | / | . | 11µM | . | /
CCCCCCNC(=O)N[C@H](Cc1ccc(O)cc1)C(=O)NCCC[C@H]1CN2C(=NC[C@H]2CCC)N1CC1CCC1 | / | / | 5.01µM | / | / | /
Cc1ncc(CO)c(/C=N/NC(=S)Nc2ccc(C(C)C)cc2)c1O | . | / | . | 11µM | . | /
O=C(O)CCc1ccc(-c2ccccc2)n1-c1cccc(C(=O)O)c1 | . | / | 11µM | . | . | /
CCOc1ccc(N=C/C=C/c2ccccc2)c(O)c1 | . | / | 39.8µM | . | . | /
O=C(/C=C/c1ccc(Cl)cc1Cl)N1CCN(c2ccc([N+](=O)[O-])c(N3CCOCC3)c2)CC1 | . | . | . | ? | ? | .
CCOc1ccc(C(c2c(NC(=O)c3ccccc3)sc(C)c2C)N2CCN(CCO)CC2)cc1 (stereo unspecified) | . | 8.9µM | . | ? | . | ?
O=C(NCc1ccco1)c1cccc(S(=O)(=O)N2CCCC2)c1 | . | . | 50µM | . | . | .
O=C(Nc1ccccc1C(=O)N/N=C/c1ccco1)c1ccccc1 | ? | . | . | . | . | .
Cc1ccc(C(=O)n2c(N)nc3ccccc32)cc1 | . | 7.9µM | / | . | 10µM | ?
